Assay results taken from article PMC10812921, “Transcriptional Coactivator BOB1 (OBF1, OCA-B) Modulates the Specificity of DNA Recognition by the POU-Domain Factors OCT1 and OCT2 in a Monomeric Configuration”.

What was measured:
POU1 (OCT1 POU domain) = POU1 (OCT1 POU domain) (human, UniProt P14859 260-458); test: EMSA-SELEX-seq; no BOB1; 20 mM Tris-HCl pH 7.6, 140 mM NaCl, 10% glycerol, 0.5 mM EDTA, 0.05% Triton X-100, 0.1 mg/mL BSA, 0.1 mg/mL poly(dI-dC), 5 mM DTT, room temperature, 20 min; high values mean tight binding; conditions: protein: recombinant; dsDNA, one strand shown
Procedure, shortened: (§1)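 In this selection, tagged POU-domain proteins from E. coli BL21, purified under denaturing conditions and renatured, were bound to a PCR-amplified double-stranded random 35-nt library with or without coactivator protein. Reactions held 30 ng protein, 300 ng library and, where used, 28 ng coactivator protein in 20 μL Tris–HCl pH 7.6 binding buffer for 20 min at RT. Complex bands were cut from native 6% PAGE, eluted and PCR-amplified over four rounds, then Illumina-sequenced, and binding preference is the percentage of sequenced 8-mers matching a motif pattern.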

POU2 (OCT2 POU domain) = molecular target: T1, POU2 (OCT2 POU domain) (human, UniProt P09086 175-386); test: as above; conditions: protein: recombinant; dsDNA, one strand shown
T1 sequence: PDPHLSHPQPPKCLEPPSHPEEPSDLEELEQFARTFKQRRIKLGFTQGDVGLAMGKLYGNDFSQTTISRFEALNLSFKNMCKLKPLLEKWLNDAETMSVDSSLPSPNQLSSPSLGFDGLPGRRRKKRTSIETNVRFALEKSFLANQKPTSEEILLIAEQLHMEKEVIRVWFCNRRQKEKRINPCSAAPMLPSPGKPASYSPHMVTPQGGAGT
Procedure, shortened: as §1

[1] = molecular target: POU1 (OCT1 POU domain);BOB1 (OBF1, OCA-B) (human;human, UniProt P14859;Q16633 260-458;1-256, |); test: EMSA-SELEX-seq; with BOB1 (ternary complex band); 20 mM Tris-HCl pH 7.6, 140 mM NaCl, 10% glycerol, 0.5 mM EDTA, 0.05% Triton X-100, 0.1 mg/mL BSA, 0.1 mg/mL poly(dI-dC), 5 mM DTT, room temperature, 20 min; high values mean tight binding; conditions: protein: recombinant;recombinant; copies: 1;1; dsDNA, one strand shown
Procedure, shortened: as §1

[2] = molecular target: T2, POU2 (OCT2 POU domain);BOB1 (OBF1, OCA-B) (human;human, UniProt P09086;Q16633 175-386;1-256, |); test: as above; conditions: protein: recombinant;recombinant; copies: 1;1; dsDNA, one strand shown
T2 sequence 1: T1 sequence
T2 sequence 2: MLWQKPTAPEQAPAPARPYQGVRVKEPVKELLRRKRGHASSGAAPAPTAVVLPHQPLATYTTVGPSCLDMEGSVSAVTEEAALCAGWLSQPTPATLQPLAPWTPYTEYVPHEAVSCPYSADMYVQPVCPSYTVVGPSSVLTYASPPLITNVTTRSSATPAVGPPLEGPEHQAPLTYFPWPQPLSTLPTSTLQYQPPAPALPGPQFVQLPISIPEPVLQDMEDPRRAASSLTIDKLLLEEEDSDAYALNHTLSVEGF
Procedure, shortened: as §1

Chain of POU1 (OCT1 POU domain) (P14859 260-458): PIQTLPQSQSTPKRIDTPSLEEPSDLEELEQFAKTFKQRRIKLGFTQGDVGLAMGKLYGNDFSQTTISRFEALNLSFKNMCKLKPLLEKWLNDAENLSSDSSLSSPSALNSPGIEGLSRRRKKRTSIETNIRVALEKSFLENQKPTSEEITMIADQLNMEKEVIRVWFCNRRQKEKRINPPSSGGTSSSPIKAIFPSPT

Sequence | binding signal (POU1 (OCT1 POU domain)) | binding signal (POU2 (OCT2 POU domain)) | binding signal [1] | binding signal [2]
AGTGCAAA | 0.0873 % of ANNNNAAN 8-mers | 0.0593 % of ANNNNAAN 8-mers | 0.126 % of ANNNNAAN 8-mers | 0.0743 % of ANNNNAAN 8-mers
AGCAGAAA | 0.0374 % of ANNNNAAN 8-mers | 0.0339 % of ANNNNAAN 8-mers | 0.0336 % of ANNNNAAN 8-mers | 0.0281 % of ANNNNAAN 8-mers
AAGGTAAT | 0.122 % of ANNNNAAN 8-mers | 0.163 % of ANNNNAAN 8-mers | 0.0925 % of ANNNNAAN 8-mers | 0.128 % of ANNNNAAN 8-mers
AAGCAAAT | 0.378 % of ANNNNAAN 8-mers | 0.27 % of ANNNNAAN 8-mers | 0.906 % of ANNNNAAN 8-mers | 0.826 % of ANNNNAAN 8-mers
AGTACAAT | 0.0416 % of ANNNNAAN 8-mers | 0.0426 % of ANNNNAAN 8-mers | 0.0386 % of ANNNNAAN 8-mers | 0.0462 % of ANNNNAAN 8-mers
ACCGAAAA | 0.0248 % of ANNNNAAN 8-mers | 0.0322 % of ANNNNAAN 8-mers | 0.0226 % of ANNNNAAN 8-mers | 0.0165 % of ANNNNAAN 8-mers
ATCGGAAT | 0.0717 % of ANNNNAAN 8-mers | 0.0869 % of ANNNNAAN 8-mers | 0.0581 % of ANNNNAAN 8-mers | 0.0768 % of ANNNNAAN 8-mers
ATCGGAAA | 0.04 % of ANNNNAAN 8-mers | 0.0409 % of ANNNNAAN 8-mers | 0.0429 % of ANNNNAAN 8-mers | 0.0528 % of ANNNNAAN 8-mers
AGCGTAAG | 0.0214 % of ANNNNAAN 8-mers | 0.0293 % of ANNNNAAN 8-mers | 0.0215 % of ANNNNAAN 8-mers | 0.0338 % of ANNNNAAN 8-mers
AGGGCAAT | 0.0442 % of ANNNNAAN 8-mers | 0.0558 % of ANNNNAAN 8-mers | 0.0457 % of ANNNNAAN 8-mers | 0.0611 % of ANNNNAAN 8-mers
ATACAAAG | 0.0984 % of ANNNNAAN 8-mers | 0.0938 % of ANNNNAAN 8-mers | 0.139 % of ANNNNAAN 8-mers | 0.09 % of ANNNNAAN 8-mers
AGTTTAAA | 0.0881 % of ANNNNAAN 8-mers | 0.0938 % of ANNNNAAN 8-mers | 0.0808 % of ANNNNAAN 8-mers | 0.0751 % of ANNNNAAN 8-mers
AAACGAAC | 0.0328 % of ANNNNAAN 8-mers | 0.0293 % of ANNNNAAN 8-mers | 0.0437 % of ANNNNAAN 8-mers | 0.0355 % of ANNNNAAN 8-mers
AGTGGAAC | 0.0267 % of ANNNNAAN 8-mers | 0.0207 % of ANNNNAAN 8-mers | 0.0281 % of ANNNNAAN 8-mers | 0.0314 % of ANNNNAAN 8-mers
ATCGTAAC | 0.0236 % of ANNNNAAN 8-mers | 0.0288 % of ANNNNAAN 8-mers | 0.0238 % of ANNNNAAN 8-mers | 0.0322 % of ANNNNAAN 8-mers
AAAACAAG | 0.0641 % of ANNNNAAN 8-mers | 0.0432 % of ANNNNAAN 8-mers | 0.087 % of ANNNNAAN 8-mers | 0.0751 % of ANNNNAAN 8-mers
AACTAAAC | 0.0225 % of ANNNNAAN 8-mers | 0.0299 % of ANNNNAAN 8-mers | 0.0289 % of ANNNNAAN 8-mers | 0.0264 % of ANNNNAAN 8-mers
ACTTTAAC | 0.032 % of ANNNNAAN 8-mers | 0.0345 % of ANNNNAAN 8-mers | 0.0304 % of ANNNNAAN 8-mers | 0.0355 % of ANNNNAAN 8-mers
AAGGGAAG | 0.05 % of ANNNNAAN 8-mers | 0.0541 % of ANNNNAAN 8-mers | 0.0511 % of ANNNNAAN 8-mers | 0.0388 % of ANNNNAAN 8-mers
ACACAAAC | 0.0236 % of ANNNNAAN 8-mers | 0.019 % of ANNNNAAN 8-mers | 0.0398 % of ANNNNAAN 8-mers | 0.0297 % of ANNNNAAN 8-mers
ACTATAAT | 0.0595 % of ANNNNAAN 8-mers | 0.0748 % of ANNNNAAN 8-mers | 0.0472 % of ANNNNAAN 8-mers | 0.0388 % of ANNNNAAN 8-mers
AAACGAAA | 0.0568 % of ANNNNAAN 8-mers | 0.0558 % of ANNNNAAN 8-mers | 0.0644 % of ANNNNAAN 8-mers | 0.052 % of ANNNNAAN 8-mers
ACACCAAG | 0.0103 % of ANNNNAAN 8-mers | 0.0178 % of ANNNNAAN 8-mers | 0.0129 % of ANNNNAAN 8-mers | 0.0124 % of ANNNNAAN 8-mers
ACGAGAAG | 0.0217 % of ANNNNAAN 8-mers | 0.0288 % of ANNNNAAN 8-mers | 0.0269 % of ANNNNAAN 8-mers | 0.0347 % of ANNNNAAN 8-mers
AAGGTAAC | 0.0313 % of ANNNNAAN 8-mers | 0.0293 % of ANNNNAAN 8-mers | 0.0234 % of ANNNNAAN 8-mers | 0.0322 % of ANNNNAAN 8-mers
ATTATAAT | 0.94 % of ANNNNAAN 8-mers | 1.04 % of ANNNNAAN 8-mers | 0.163 % of ANNNNAAN 8-mers | 0.207 % of ANNNNAAN 8-mers
ACTCGAAC | 0.016 % of ANNNNAAN 8-mers | 0.0184 % of ANNNNAAN 8-mers | 0.0113 % of ANNNNAAN 8-mers | 0.0198 % of ANNNNAAN 8-mers
AGCGCAAT | 0.0278 % of ANNNNAAN 8-mers | 0.0368 % of ANNNNAAN 8-mers | 0.0258 % of ANNNNAAN 8-mers | 0.0297 % of ANNNNAAN 8-mers
AACTGAAA | 0.0358 % of ANNNNAAN 8-mers | 0.0386 % of ANNNNAAN 8-mers | 0.0382 % of ANNNNAAN 8-mers | 0.038 % of ANNNNAAN 8-mers
AAGCCAAG | 0.0271 % of ANNNNAAN 8-mers | 0.0184 % of ANNNNAAN 8-mers | 0.0168 % of ANNNNAAN 8-mers | 0.019 % of ANNNNAAN 8-mers
